Molecules are shown by their SMILES. Results filed as inconclusive are left out. Activity calls are given as the source filed them. The call rests on the fitted dose curve; in most records, active means well fitted curve in the direction sought with a large enough effect in the signal ratio (not every such curve was filed as active); inconclusive means small, poorly fitted or top-dose-only effect, or effect the other way, or a change in a side signal; inactive means no such curve, though single readings can be large or run the other way; the % refers to the signal ratio.

Sequence of Tyrosine-protein phosphatase non-receptor type substrate 1 (Homo sapiens) + Leukocyte surface antigen CD47 (Homo sapiens) (P78324 whole entry, looked up, the tested form may be a part): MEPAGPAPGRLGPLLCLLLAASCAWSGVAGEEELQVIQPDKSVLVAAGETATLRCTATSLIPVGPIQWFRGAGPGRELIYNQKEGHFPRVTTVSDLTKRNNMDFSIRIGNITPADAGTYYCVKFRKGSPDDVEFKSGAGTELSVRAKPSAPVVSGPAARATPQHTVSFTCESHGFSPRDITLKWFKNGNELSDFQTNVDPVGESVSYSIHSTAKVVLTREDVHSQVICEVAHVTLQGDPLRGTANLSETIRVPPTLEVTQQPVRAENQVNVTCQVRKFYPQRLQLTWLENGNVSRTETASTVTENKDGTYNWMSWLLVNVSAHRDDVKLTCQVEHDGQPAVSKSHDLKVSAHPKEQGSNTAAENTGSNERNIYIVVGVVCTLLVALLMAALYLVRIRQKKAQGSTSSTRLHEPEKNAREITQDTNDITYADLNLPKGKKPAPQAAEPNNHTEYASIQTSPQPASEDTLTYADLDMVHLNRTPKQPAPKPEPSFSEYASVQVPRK
Sequence of Tyrosine-protein phosphatase non-receptor type substrate 1 (Homo sapiens) + Leukocyte surface antigen CD47 (Homo sapiens) (Q08722 whole entry, looked up, the tested form may be a part): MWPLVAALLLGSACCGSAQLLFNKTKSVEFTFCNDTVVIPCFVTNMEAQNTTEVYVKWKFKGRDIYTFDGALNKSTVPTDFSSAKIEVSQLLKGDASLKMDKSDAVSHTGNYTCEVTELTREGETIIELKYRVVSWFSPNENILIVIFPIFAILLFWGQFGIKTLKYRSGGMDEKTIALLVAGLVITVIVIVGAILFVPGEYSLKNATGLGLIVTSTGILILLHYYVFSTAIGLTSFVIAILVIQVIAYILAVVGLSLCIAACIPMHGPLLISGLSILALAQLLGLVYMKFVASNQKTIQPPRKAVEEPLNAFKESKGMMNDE

The assay concerns the target Tyrosine-protein phosphatase non-receptor type substrate 1 (Homo sapiens) + Leukocyte surface antigen CD47 (Homo sapiens) (UniProt P78324+Q08722). The experiment in a line: CD47-SIRPalpha protein protein interaction - HTRF assay qHTS validation (AID 1347058). Conditions: TR-FRET HTRF CD47-His / biotin-SIRPalpha binding, ratio 665/615; series mostly up to 38.3 µM. The source says:
SIRPalpha is a myeloid cell expressed immunomodulatory receptor that binds the tumor expressed immune checkpoint CD47. Therapeutic disruption of this interaction leads to immune-mediated tumor rejection. This assay was used to quantitate CD47-SIRPalpha binding biochemically and evaluate chemical libraries for novel CD47-SIRPalpha inhibitors. To recapitulate the biological interaction of CD47 and SIRPalpha, we designed expression constructs to produce their recombinant, soluble, extracellular interaction domains. CD47 was produced with an N-terminal 6His tag. SIRPalpha was produced with an N-terminal Avi-Tag for site-specific biotin incorporation. The CD47-SIRPalpha interaction was measured by TR-FRET using affinity tag linked reagents (anti-6His-Eu donor and streptavidin-XL665 acceptor). SIRPalpha without biotin incorporation was used as a positive control inhibitor.
SEQUENCE No. (e.g., 1, 2, 3, etc.); […] (e.g., Cells, Incubation, Reagent, etc.); VALUE and DESCRIPTION.
1a. Reagent. 3 uL CD47-His (12.5 nM) and Anti-His Eu Donor reagent (0.7 nM) added to respective wells in Assay buffer; white/solid bottom high base, med bind 1536-well plates (Greiner 789075)
1b. Reagent. 2 uL Assay buffer negative control for background fluorescence
2. Reagent. 23 nL library compounds (7-pt, 1:4 intraplate titration series) or DMSO control transferred by Pin Tool
3. Centrifuge. Centrifuge plate for 30 s at 1000 RPM
4. Incubation.#Incubate reagents at room temperature for 30 min, protected from light
5. Reagent. 2 uL SIRPalpha-biotin (100 nM) in Assay buffer
6. Incubation.#Incubate reagents at room temperature for 30 min, protected from light
7. Reagent. 1 uL SAV-XL665 (85 nM) acceptor reagent added to respective wells
8. Centrifuge. Centrifuge plate for 30 s at 1000 RPM
9. Incubation. Incubate reagents at room temperature for 30 min, protected from light
10. Detector. Measure Top TR-FRET on EnVision (Eu/APC filter set); calculate ratio Ch1/Ch2
1. Assay buffer composition.#Phosphate buffered saline (PBS; 10 mM Phosphate, 137 mM NaCl, and 2.7 mM KCl; pH 7.4), 0.05% IGEPAL CA-630
2. 23nL of […] library compounds (7 plates) or DMSO vehicle control transferred to 9 Greiner white/solid bottom high base, TC plates in 7 interplate 1:5 titrations (see Yasgar, A. et al. 2008) with Pintool. Two of the 9 plates are DMSO-only in compound field at beginning and end of compound library-treated plates.
10. Detector settings#Mirror = LANCE/DELFIA Dual Enh; Ex. Filter = UV2[TRF] 320; Em. Filter = APC 665; 2nd Em. Filter = Europium 615; Measurement h = 6.5; Ex. light (%) = 100; Delay = […]; Window t = 100 us; No. Seq. windows = 1; Time between flashes = 2000us; No. of flashes = 100; No. of flashes for 2nd detector = 100; Calculation: "Ratio Ch1/Ch2"
Regarding `CNC1(C)C2CCC(C2)C1(C)C` (stereo not given), the result was inactive.

As to `O=C(O)CP(=O)(O)O`, the result was inactive.

Regarding `NC(=O)c1cn(Cc2c(F)cccc2F)nn1`, the result was inactive.

`CCCNC(C)C(=O)Nc1ccccc1C` (stereo not given): the result was inactive.

Turning to `C[N+](C)(C)CCCCCCCCCC[N+](C)(C)C`, the result was inactive.

Consider `O=C1CC2(CCCC2)CC(=O)N1CCCCN1CCN(c2ncccn2)CC1`, for which the outcome was inactive.

Regarding `CC(N=C(NC#N)Nc1ccncc1)C(C)(C)C` (stereo not given), the result was inactive.

Turning to `NC(=O)N1c2ccccc2C=Cc2ccccc21`, the outcome was inactive.

Turning to `CCN1CCC[C@H]1CNC(=O)c1c(O)c(Cl)cc(Cl)c1OC`, the result was inactive.

As for `CCn1ccnc1CC1COc2ccccc2O1` (stereo not given), the result was inactive.

Consider `CCN(CC)CCNC(=O)c1ccc(NC(C)=O)cc1`, for which the result was inactive.

Take `CCCCCCCC/C=C\CCCCCCCC(=O)NCc1ccc(O)c(OC)c1`: the result was inactive.

`c1cnc(N2CCN(Cc3ccc4c(c3)OCO4)CC2)nc1`: the result was inactive.

As to `CN/C(=C\[N+](=O)[O-])NCCSCc1ccc(CN(C)C)o1`, the result was inactive.

Take `CCc1cccc(N(C)C(N)=Nc2cccc3ccccc23)c1`: the outcome was inactive.

Regarding `CN(C(=O)CCCOc1ccc2[nH]c(=O)ccc2c1)C1CCCCC1`, the outcome was inactive.

With `COc1cc(Cc2cnc(N)nc2N)cc(OC)c1OC`, the result was inactive.

As to `COCCCC/C(=N\OCCN)c1ccc(C(F)(F)F)cc1`, the outcome was inactive.

`C[C@]12CCC(=O)C=C1CC[C@@H]1[C@@H]2C(=O)C[C@@]2(C)[C@H]1CC[C@]2(O)C(=O)CO`: the outcome was inactive.

On to `C[N+](C)(C)CCOC(=O)CCC(=O)OCC[N+](C)(C)C`, for which the outcome was inactive.

For the compound `CC(C)NCC(O)c1cc(O)cc(O)c1` (stereo not given), the result was inactive.

As for `CCNC(=O)N1CCN(CCCC(c2ccc(F)cc2)c2ccc(F)cc2)CC1`, the outcome was inactive.

As to `CCCCNC(=O)NS(=O)(=O)c1ccc(C)cc1`, the result was inactive.

Turning to `CCCCNc1c(C(=O)OCC)c(C)nc2c1cnn2CC`, the result was inactive.

`CC(C(=O)O)c1ccc(CC2CCCC2=O)cc1` (stereo not given): the outcome was inactive.

Consider `NC(=O)c1ncn([C@@H]2O[C@H](CO)[C@@H](O)[C@H]2O)c1O`, for which the result was inactive.

Take `FC(F)(F)c1ccccc1-n1ccnc1`: the outcome was inactive.

Turning to `CC(=O)Nc1nnc(S(N)(=O)=O)s1`, the outcome was inactive.

Take `O=C(O)CCCCCCCC(=O)O`: the outcome was inactive.

For `O=C(O)CN(CCN(CC(=O)O)CC(=O)O)CCN(CC(=O)O)CC(=O)O`, the result was inactive.

For `Nc1c2c(nc3ccccc13)CCCC2O` (stereo not given), the outcome was inactive.

In the case of `CN(C)C(=O)Oc1ccc[n+](C)c1`, the result was inactive.

With `C[C@]12CCC(=O)C=C1CC[C@@H]1[C@@H]2CC[C@@]2(C)[C@H]1CC[C@]2(O)C(=O)CO`, the result was inactive.

For the compound `CC(C)[N+](C)(CCOC(=O)C1c2ccccc2Oc2ccccc21)C(C)C`, the result was inactive.

For the compound `c1cc(CN2CCCCC2)cc(OCCCNc2nc3ccccc3s2)c1`, the result was inactive.

Take `C[N+](C)(C)CCOC(N)=O`: the result was inactive.

For `c1ccc2c(c1)CCCC2C1=NCCN1` (stereo not given), the outcome was inactive.

`CCN(Cc1ccncc1)C(=O)C(CO)c1ccccc1` (stereo not given): the result was inactive.

With `CN(C)C/C=C(/c1ccc(Br)cc1)c1cccnc1`, the outcome was inactive.

Regarding `COc1ccc([C@@H]2Sc3ccccc3N(CCN(C)C)C(=O)[C@@H]2OC(C)=O)cc1`, the outcome was inactive.

The values are drawn from PubChem BioAssay (NCATS).
